Compounds with a hit are over-represented: about 2.8% of the library has one in this group of screens.
CF NFkB inh: cystic fibrosis NF-kB activation inhibition | KKLEB NF-kB-GFP reporter, PAF-induced, GFP fluorescence overnight | actives 0.86% (n = 360,000) | inhibition, % at 5 µM;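 active means at least 50% inhibition at 5 µM, scaled per plate between neutral and stimulator controls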;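 further: PAF is a Pseudomonas aeruginosa culture filtrate used as stimulus; plate controls were PAF-stimulated DMSO wells for no effect and unstimulated DMSO wells for full effect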
MITF TRPM1 inh: inhibitors of MITF-driven TRPM1 promoter in melanoma cells; SK-MEL-5 TRPM1 promoter luciferase, 24 h; AID 488899; inhibition, % at 12.5 µM; actives 0.83% (n = 330,000);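 active means mean inhibition across replicates of 60% or more, whatever share of single replicates reaches that level; inconclusive means some that reach 60%, reason not given; inactive means mean inhibition across replicates below 60%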
Shn3 3UTR inh: Schnurri-3 reporter inhibition in Clone20 osteoblasts. actives 0.52% (n = 360,000). inhibition, % at 12.5 µM. Clone20 osteoblast Shn3 3'UTR firefly luciferase, 24 h;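 active means mean inhibition of at least 75% with every replicate also reaching 75%; inconclusive means mean inhibition at least 75% but some replicate below; inactive means mean inhibition below 75%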;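 further: 0% = median of neutral control wells and 100% = pilot-screen positive control compound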
HIF-2a block: inhibitors of HIF-2a; 786-0 RCC cells HIF-2a reporter, luciferase luminescence, overnight; inhibition, % at 18.8 µM; actives 0.72% (n = 360,000); AID 624352;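 active means inhibition of the luminescence signal of 40% or more relative to plate controls, in a single-dose primary screen at 18.75 µM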
Peg3 promoter: reduces Peg3 promoter-driven luciferase expression in HeLa; actives 1.7% (n = 360,000); inhibition, % at 20 µM; AID 588405; HeLa PEG-Prom luciferase reporter, luminescence, overnight;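 active means inhibition of at least 50% at 20 µM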
KKLEB tox: reduces viability of KKLEB cystic fibrosis airway cells; actives 0.36% (n = 360,000); KKLEB CF airway cells viability, ATPlite luminescence, overnight; stronger effect = lower value; cells stimulated with P. aeruginosa culture filtrate; AID 602141; activity change (cytotoxicity), % at 5 µM;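 active means corrected activity change at or below -50% at 5 µM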
The depositor's hits bear a star; ? = inconclusive; / = no result given.

SMILES	CF NFkB inh	MITF TRPM1 inh	Shn3 3UTR inh	HIF-2a block	Peg3 promoter	KKLEB tox
CC1=NN(c2nc(N)nc(/C(C#N)=C/c3ccc([N+](=O)[O-])o3)n2)C(C)(C)C1	-6	91*	98*	2	102*	-69*
Nc1cc(OCC(F)(F)F)cc([N+](=O)[O-])c1	-6	7	-5	14	26	12
O=C1/C(=C/c2cccnc2)SC(=S)N1C1CCS(=O)(=O)C1 (stereo not given)	72*	23	-24	53*	28	-13
CSC1=NCCN1S(=O)(=O)c1ccccc1	-7	7	-1	12	7	7
Cc1[nH]c(=O)[nH]c(=O)c1S(=O)(=O)N(CC(C)C)CC(C)C	-11	2	-11	10	-1	12
O=C(c1ccc([N+](=O)[O-])s1)N1CCCc2ccccc21	5	70*	4	-15	-7	-6
C/C(CC(=O)NCc1ccco1)=N\NC(=O)c1ccc([N+](=O)[O-])cc1Cl	8	3	14	0	-80	-1
Nc1cc(=O)[nH]c(SCC(=O)N2N=C(c3ccc(Cl)cc3)CC2c2ccco2)n1 (stereo not given)	5	-9	-41	-37	-25	6
Cc1cc(C)nc(NC(=NCCc2c[nH]c3ccccc23)NC(=O)Nc2ccccc2)n1	42	-7	49	-4	52*	-9
Cc1ccc(NC(=S)N2CC(C)OC(C)C2)cc1C (stereo not given)	-2	8	31	1	13	19
CN(C)CCOc1ccc(-c2c(-c3ccsc3)sc3ccccc23)cc1	42	3	-5	-2	98*	-31
CCOC(=O)c1c(-c2ccccc2)oc2ccc(OCC(O)CN(C)C)cc12 (stereo not given)	-4	50	-3	6	105*	-1
Cc1ccc(C2=C(O)C(=O)C(c3ccc(C)cc3)=C(O)C2=O)cc1	56*	6	5	-4	-41	-8
Nc1nonc1C(=O)NCCNCc1cc(Br)ccc1OCc1ccccc1F	1	12	85*	2	-11	-17
Cc1cc2c(cc1C)-c1nnnn1C(N1CCCC1)C(=O)N2 (stereo not given)	/	/	/	14	/	/
COc1ccccc1OCC(=O)NCCSCc1cccc(Cl)c1	-13	-4	-23	20	15	0
COC(=O)c1ccc2nc(-c3ccc(S(C)(=O)=O)cc3)cn2c1	3	-38	-40	-143	-160	-4
CCCCC(CC)C(=O)O (stereo not given)	12	/	0	-4	-9	-10
CCn1c(SCC(=O)N2CCCc3ccccc32)nc2c1c(=O)n(C)c(=O)n2C	8	-3	2	13	31	1
CC(=O)NC1=C(N(C)C2CCS(=O)(=O)C2)C(=O)c2ccccc2C1=O (stereo not given)	5	64*	82	11	12	-8
O=c1[nH]c(NC2CCN(S(=O)(=O)c3ccccc3C(F)(F)F)CC2)nc2c1CCCC2	15	71*	30	11	4	9
O=C1SCCN1N=Cc1ccc([N+](=O)[O-])o1	26	66*	-19	1	-17	-9
CCN(CC)CC(C)OC(=O)c1ccccc1Cl (stereo not given)	9	-6	8	19	13	-13
CC(C)COC(=O)c1cccc2c1-c1ccccc1/C2=N\O	36	-2	-4	4	18	-9
CC12CCC(O)CC1=CCC1C2CCC2(C)C3=NN=CC3CC12 (stereo not given)	38	3	-31	7	51*	-11
CC1CCN(S(=O)(=O)c2ccc3c(c2)N(CC(=O)NCCN2C(C)CCCC2C)C(=O)CS3)CC1 (stereo not given)	-11	-17	-2	11	2	-1
COC(=O)c1c(NC(=O)CCCC(=O)O)sc(C)c1C	-4	6	9	13	14	-2
CC(C)CC(N)c1csc(NC(=O)C(c2ccccc2)c2ccccc2)n1 (stereo not given)	29	/	69	1	95*	-14
COc1ccc(NC(=S)N(CCN2CCOCC2)Cc2cc3cc4c(cc3[nH]c2=O)OCCO4)cc1	10	11	5	2	21	3
N#Cc1c(N)nc(SCC(=O)NC2CCCCC2)c(C#N)c1-c1ccc(Cl)cc1	-2	-2	9	-4	74*	6

From PubChem BioAssay
